Results filed as inconclusive are left out. A call without a number means that no potency is given here. A structure can be active in one record and inactive in another. Calls of active or inactive are those of the source. Calls follow the shape of the full dose curve.
Assay: qHTS assay for small molecule agonists of the antioxidant response element (ARE) signaling pathway - cell viability counter screen (AID 743203); also: nearly all actives have a fitted effect of over 55% in size
Settings: ARE-bla HepG2 viability, CellTiter-Glo luminescence, 16 h; series mostly up to 73.3 µM
Text: National Center for Advancing Translational Sciences [NCATS]
NIH Chemical Genomics Center [NCGC]
U.S. Environmental Protection Agency [EPA]
National Institutes of Environmental Health Sciences [NIEHS]
National Toxicology Program [NTP]
U.S. Food and Drug Administration [FDA]
Oxidative stress has been implicated in the pathogenesis of a variety of diseases ranging from cancer to neurodegeneration. The antioxidant response element (ARE) signaling pathway plays an important role in the amelioration of oxidative stress. The CellSensor ARE-bla HepG2 cell line (Invitrogen) can be used for analyzing the Nrf2/antioxidant response signaling pathway. Nrf2 (NF-E2-related factor 2) and Nrf1 are transcription factors that bind to AREs and activate these genes. The CellSensor ARE-bla Hep G2 cell line contains a beta-lactamase reporter gene under control of the Antioxidant Response Element (ARE) stably integrated into HepG2 cells. The activation of the report gene under culture conditions can be detected by fluorescence intensity. This cell line has been used to screen the Tox21 10K compound library to identify agonists that induce oxidative stress. The cytotoxicity of the Tox21 compound library against the ARE-bla cell line was tested in parallel by measuring the cell viability using CellTiter-Glo assay (Promega, Madison, WI) in the same wells.
Tox21 Assay Protocol Summary:
ARE-bla HepG2 cells were dispensed at 2,000 cells/5 ul/well in 1536-well white wall/solid bottom plates using a Multidrop Combi (ThermoFisher Scientific, Waltham, MA) dispenser. After the assay plates were incubated at 37C/5% CO2 for 5 hrs, 23 nL of compounds dissolved in DMSO, positive controls or DMSO only was transferred to the assay plate by a pintool work station (Kalypsys, San Diego, CA). The plates were incubated at 37C/5% CO2 for 16 hrs, followed by addition of 4 ul/well of CellTiter-Glo reagent into the assay plates using a Flying Reagent Dispenser (Aurora Discovery, San Diego, CA). After 30 min incubation at room temperature, the luminescence intensity in the assay plates was measured using a ViewLux (PerkinElmer, Shelton, CT) plate reader.
Potency is read from the fitted curve at half-maximal effect.

| SMILES | Potency |
| --- | --- |
| Cc1ccc(O)c(C(C)(C)C)c1 | 30.6 µM (active) and inactive |
| Clc1ccc2n[nH]nc2c1 | inactive |
| CCCCC(CC)COC(=O)c1ccccc1C(=O)O (stereo not given) | inactive |
| Cc1ccc2oc(CN(Cc3ccccc3)C(=O)Nc3c(F)cc(F)cc3F)c(-c3ccc(Cl)cc3)c2c1 | inactive |
| CSc1cnc(C)cn1 | inactive |
| CCC(N)(CO)CO | inactive |
| NC(=O)C1(N2CCCCC2)CCN(CCCN2c3ccccc3CCc3ccc(Cl)cc32)CC1 | 16.8 µM (active) |
| CS(=O)(=O)CCNCc1ccc(-c2ccc3ncnc(Nc4ccc(OCc5cccc(F)c5)c(Cl)c4)c3c2)o1 | 26.6 µM (active) |
| CC(=O)N1CCN(c2ccc(OC[C@H]3CO[C@](Cn4ccnc4)(c4ccc(Cl)cc4Cl)O3)cc2)CC1 | 61.1 µM (active) |
| Cc1cccc(N(C)C(=S)Oc2ccc3c(c2)C2CCC3C2)c1 (stereo not given) | inactive |
| CC1=NC(C)OC1C (stereo not given) | inactive |
| O=C(Nc1cccc(C(F)(F)F)c1)c1cc(Br)cc(Br)c1O | 10.9 µM (active) |
| C[C@H]1[C@H]2CC[C@H]3[C@@H]4CC=C5C[C@@H](N(C)C)CC[C@]5(C)[C@H]4CC[C@]23CN1C | inactive |
| CCC(C)Nc1ccc(NC(C)CC)cc1 (stereo not given) | 7.84 µM (active) |
| CC(C)(C)C(=O)OCOC(=O)[C@@H]1N2C(=O)[C@@H](NC(=O)[C@H](N)c3ccccc3)[C@H]2SC1(C)C | inactive |
| Nc1c2ccccc2nc2ccccc12 | 24 µM (active) |
| NC(=O)N1C(=O)C(C(=O)c2cc(Cl)cs2)c2cc(F)c(Cl)cc21 (stereo not given) | 8.63 µM (active) |
| Clc1ccccc1C(c1ccccc1)(c1ccccc1)n1ccnc1 | 30.6 µM (active) |
| CCCCC(CC)COP(=O)(O)OCC(CC)CCCC (stereo not given) | 61.1 µM (active) |
| CCCCN(CCCC)C(=O)N(CCCC)CCCC | inactive |

| SMILES | Potency |
| --- | --- |
| O=C(NO)C1(NS(=O)(=O)c2ccc(Oc3ccc(F)cc3)cc2)CCOCC1 | inactive |
| Clc1ccc2nsnc2c1NC1=NCCN1 | inactive |
| Oc1ccc2c(c1)-c1ccccc1C2 | inactive |
| COc1cc(-c2ccc(N=C=O)c(OC)c2)ccc1N=C=O | inactive |
| COC(=O)C1=C(C)NC(C)=C(C(=O)OCC(C)C)C1c1ccccc1[N+](=O)[O-] (stereo not given) | inactive |
| Nc1ccc2c3c(cccc13)-c1ccccc1-2 | inactive |
| O=C1C=CC(=O)N1 | 62.8 µM (active) |
| CCCC(C)c1ccccc1O (stereo not given) | inactive |
| CC(=O)OCC(C)OC(C)=O (stereo not given) | inactive |
| CCOc1nc2cccc(C(=O)OC(C)OC(=O)OC3CCCCC3)c2n1Cc1ccc(-c2ccccc2-c2nn[nH]n2)cc1 (stereo not given) | 30.6 µM (active) |
| NNc1nc(-c2ccc(N)cc2)cs1 | inactive |
| CCCN(CCC)c1c([N+](=O)[O-])cc(C(F)(F)F)c(N)c1[N+](=O)[O-] | 60.9 µM (active) |
| CN(C/C=C/C#CC(C)(C)C)Cc1cccc2ccccc12 | inactive |
| C=C(C)C(=O)OCC(O)COc1ccc(C(C)(C)c2ccc(OCC(O)COC(=O)C(=C)C)cc2)cc1 (stereo not given) | inactive |
| C[n+]1cc2c3c(ccc2c2ccc4cc5c(cc4c21)OCO5)OCO3 | 0.92 µM (active) |
| CC/C(=C(\c1ccc(O)cc1)c1ccc(OCCN(C)C)cc1)c1ccccc1 | 15.4 µM (active) |
| CCCCCCCCNC(C)C(O)c1ccc(SC(C)C)cc1 (stereo not given) | 16.8 µM (active) |
| [Cl][Bi]([Cl])([c]1ccccc1)([c]1ccccc1)[c]1ccccc1 | 5.42 µM (active) |
| N=C1N=C(N)c2ccccc21 | 54.5 µM (active) |
| C/C=C(\C)C(=O)OCc1ccccc1 | inactive |
